# “And” between values parts separate entries of the source, which are not always exact repeats. Identical values can stand only once. Where a structure was tested more than once in an assay, its records may differ in their call. The source made the active and inactive calls. How the source made its calls: active means hit-call score of the fitted dose curve at least 0.9, where 1 is the maximum; inactive means score below 0.9.
# Test: CCTE_Shafer_MEA_dev_per_network_spike_spike_number_mean: CCTE's Neural Network Formation Assay for Mean Number of Spikes in a Network Spike, Shafer Lab (AID 2284053)
# Procedure: CCTE_Shafer_MEA_dev assay is conducted using Axion Biosystems 48 well microelectrode array (MEA) plates and Maestro recording system. Each well of the MEA plate contains a grid of 16 microelectrodes embedded in the culture surface. Electrically active cells, such as neurons, can be cultured over the electrodes, and electrical activity in these cells can be recorded extracellularly. The spontaneous firing of neurons is captured from each electrode on a microsecond timescale providing both temporally and spatially precise data. […] The CCTE_Shafer_MEA_dev assay uses primary cultures of rat cortical neurons. Recordings are made on days post-plating 5, 7, 9 and 12. As these cultures mature over time, neural networks develop functional activity and form cohesive networks in which electrical activity can be highly coordinated. CCTE_Shafer_MEA_dev_per_network_spike_spike_number_mean is 1 of 19 assay components of the CCTE_Shafer_MEA_dev assay. It measures the average number of spikes (action potential firings) in a network spike (temporally-clustered group of spikes across multiple electrodes) as the number of spikes that occur within a 0.05 s time window at the peak of a network spike divided by the total number of network spikes during a recording in a microelectrode array (MEA) using Axion Biosystems Maestro 768 channel amplifier with the AxIS adaptive spike detector. To collapse across multiple recordings made on days post-plating 5, 7, 9 and 12, the trapezoidal area-under-the-curve of the component is calculated.Data from the assay component CCTE_Shafer_MEA_dev_per_network_spike_spike_number_mean was analyzed into 1 assay endpoint. This assay endpoint, CCTE_Shafer_MEA_dev_per_network_spike_spike_number_mean, was analyzed in the negative analysis fitting direction relative to DMSO as the negative control and baseline of activity. Using a type of functional reporter, gain or loss-of-signal activity can be used to understand electrical activity.
# On the day prior to culture, each well was coated thoroughly with 150 uL of 0.05% polyethyleneimine (PEI, Sigma Cat P3143) in 50 mM HEPES (Sigma Cat H7523) at a pH of 8. The plate was incubated at 37C for one hour. PEI was rinsed out with 500 uL of sterile water three times. Plates were stored at 4C until the day of culture. This culture was plated at a seeding density of 1.5 x 10^5 cells/well on a 48-well MEA plate, prepared as described above. Cells were administered via a 25 uL media/laminin ([…]; Sigma Cat L2020-1MG) drop directly onto the microelectrode array, as adding the cells with the laminin results in better attachment than pre-coating with laminin. After 2 hours, an additional 475 uL of cortical media was added and the cells returned to the incubator. Exposure starts at day 0 of plating and is continued over twelve days of network development until the experiment is terminated. Cells are fed with fresh medium on DIV 5 and 9, following the recordings on those days. The entire volume of media in the well is exchanged and any vehicle or compound treatment is renewed. Complete details are found in OP-NHEERL/ISTD/SBB/TJS/2015-03-r0 (available on request, email shafer.tim@epa.gov). Measurement of the electrical activity is non-invasive, and recordings can be made from the same plate over multiple different days of the culture. In cortical neurons, this allows for the measurement of extracellular action potentials over the period during which networks form in the MEA plate.
Compound,outcome,AC50
O=P1(N(CCCl)CCCl)NCCCO1 (stereo not given),inactive,
CCCCC(CC)COP(=O)(Oc1ccccc1)Oc1ccccc1 (stereo not given),inactive,
O=C(O)C(F)(F)C(F)(F)C(=O)O,inactive,
CCCCC(CC)COC(=O)c1c(Br)c(Br)c(Br)c(Br)c1C(=O)OCC(CC)CCCC (stereo not given),inactive,
CCOP(=S)(OCC)SCSCC,,50 µM (active) and 12.1 µM (active)
O=C(O)C(F)(OC(F)(F)C(F)(F)C(F)(F)F)C(F)(F)F (stereo not given),inactive,
CC(C)(C)c1ccccc1OP(=O)(Oc1ccccc1)Oc1ccccc1,inactive,25.4 µM (active)
ClC1=C(Cl)C2(Cl)C3C(Cl)C(Cl)CC3C1(Cl)C2(Cl)Cl (stereo not given),,7.75 µM (active)
O=C(O)C(F)(F)OC(F)(F)C(F)(F)OC(F)(F)F,inactive,
O=C(O)C=CC(F)(C(F)(F)F)C(F)(F)F,inactive,
CCC1(c2ccccc2)C(=O)N=C(O)NC1=O (stereo not given),inactive,
OCC(F)(F)OC(F)(F)C(F)(F)OC(F)(F)CO,inactive,
O=C(O)C(F)(F)OC(F)(F)C(F)(F)OC(F)(F)C(=O)O,inactive,
C=CC(=O)OCC(F)(F)C(F)F,,4.85 µM (active)
c1cc2c3c(cccc3c1)CC2,inactive,
c1ccc(OP(Oc2ccccc2)Oc2ccccc2)cc1,inactive,
O=S(=O)(c1ccc(O)cc1)c1ccc(O)cc1,inactive,
OCC(F)(F)OC(F)(F)C(F)(F)OC(F)(F)C(F)(F)OC(F)(F)F,inactive,
CO/N=C(/C(=O)OC)c1ccccc1COc1ccccc1C,,0.518 µM (active)
O=C(O)C1C(C(=O)O)C2(Cl)C(Cl)=C(Cl)C1(Cl)C2(Cl)Cl (stereo not given),inactive,
CCOc1ccc(C(C)(C)COCc2cccc(Oc3ccccc3)c2)cc1,,10 µM (active)
CC(O)C(F)(F)C(F)(F)F (stereo not given),inactive,
O=P(Oc1ccccc1)(Oc1ccccc1)Oc1ccccc1,inactive,
OCC(F)(F)OC(F)(F)C(F)(F)OC(F)(F)C(F)(F)OC(F)(F)CO,inactive,

# Reference: PubChem BioAssay (EPA / NIEHS)
